We go through 13 compounds from PubChem BioAssay (NCI).

Some test systems named below: SK-MEL-2 melanoma; EKVX NSCLC; SN12C renal; UO-31 renal; TK-10 renal; ACHN renal; CAKI-1 renal; A498 renal; CCRF-CEM leukemia; MOLT-4 leukemia.
Assay in all cases: NCI-60 one-dose screen, 48 h (100 = growth as untreated, 0 = no growth, -100 = all killed)
Common to all, as to settings: 10 µM unless noted

The panel holds about 83,000 compounds, 20% with a hit somewhere; the sample as a whole holds those more often.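 Each cell line was grown in a 96-well plate and treated with one concentration of compound for 48 hours. Values below 10 were considered active.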 Values without a mark were called inactive. Activity calls are given as the source filed them.

Consider `CCCc1cc2c(cc1CN(Cc1cc3c(cc1CCC)OCO3)C(=N)OCC)OCO2`, for which the growth is 81.3% with SK-MEL-2 melanoma; 75% in the assay with EKVX NSCLC; 80% with SN12C renal; 67.3% in the assay with UO-31 renal; 72.9% in the assay with TK-10 renal; 90.4% in the assay on ACHN renal. The growth in the assay with CAKI-1 renal is 83.5%; in the assay with A498 renal, 97.6%; with CCRF-CEM leukemia, 80.4%; with MOLT-4 leukemia, 93.5%.

For `C=CCn1c(C)nc2cc(Nc3nc(Nc4ccc5nc(C)n(CC=C)c5c4)nc4ccccc34)ccc21`, the growth with SK-MEL-2 melanoma was 121%; in the assay with EKVX NSCLC, 97.1%; in the assay with SN12C renal it was 96.5%; in the assay with UO-31 renal it was 89.3%; in the assay with TK-10 renal, 130%; with ACHN renal it was 104%. The growth with CAKI-1 renal is 101%; with A498 renal, 125%; in the assay with CCRF-CEM leukemia, 94.8%; in the assay on MOLT-4 leukemia it was 101%.

In the case of `O=c1[nH]c2ccccc2n2cc3cccnc3c12`, the growth is 105% with SK-MEL-2 melanoma; 86.4% in the assay with EKVX NSCLC; 51.2% in the assay with SN12C renal; 67.8% in the assay on UO-31 renal; 83.7% in the assay with TK-10 renal; 49.1% in the assay with ACHN renal. Besides, the growth was 68.1% in the assay with CAKI-1 renal, 51.2% with A498 renal, 74.5% with CCRF-CEM leukemia and 48.4% in the assay on MOLT-4 leukemia.

On to `CC(=O)O[C@H]1[C@H](CC#CC#CC[C@@H]2C[C@]3(C)[C@H]4CC=C5[C@H]6[C@@H](C)[C@H](C)CC[C@]6(C(=O)NCCCCCCCCN)CC[C@@]5(C)[C@]4(C)CC[C@H]3C(C)(C)[C@H]2OC(C)=O)C[C@]2(C)[C@H]3CC=C4[C@H]5[C@@H](C)[C@H](C)CC[C@]5(C(=O)NCCCCCCCCN)CC[C@@]4(C)[C@]3(C)CC[C@H]2C1(C)C`, for which the growth with SK-MEL-2 melanoma is 125%; in the assay on EKVX NSCLC, 110%; in the assay with SN12C renal, 97.8%; with UO-31 renal it was 73.7%; with TK-10 renal, 145%; with ACHN renal, 119%. Also, the growth in the assay with CAKI-1 renal is 101%; in the assay on A498 renal, 118%; in the assay with CCRF-CEM leukemia, 105%; in the assay on MOLT-4 leukemia, 103%.

As to `CCCCCCCCCCCCCCCCOc1ccc(S(=O)(=O)N(C)C)cc1[N+](=O)[O-]`, the growth with SK-MEL-2 melanoma is 97.1%; in the assay on EKVX NSCLC, 98.8%; in the assay on SN12C renal it was 93.1%; in the assay with UO-31 renal, 98.5%; in the assay with TK-10 renal it was 86%; with ACHN renal, 93.5%. The growth in the assay on CAKI-1 renal was 99.1%; in the assay with A498 renal, 118%; with CCRF-CEM leukemia it was 114%; in the assay on MOLT-4 leukemia, 103%.

Regarding `O=C1C=CC(=O)N1c1cccc(N2C(=O)C=CC2=O)c1`, the growth in the assay with SK-MEL-2 melanoma is 111%; in the assay with EKVX NSCLC, 95.6%; in the assay on SN12C renal, 106%; with UO-31 renal it was 28.4%; in the assay with TK-10 renal, 33.1%; in the assay on ACHN renal, -26% (active). The growth in the assay with CAKI-1 renal is 37.3%; in the assay with A498 renal, 111%; in the assay with CCRF-CEM leukemia, -22.3% (active); in the assay on MOLT-4 leukemia, 103%.

Turning to `COc1c(B(O)O)cccc1-c1nc2ccc3[nH]ncc3c2c2c1CCCC2`, the growth with SK-MEL-2 melanoma was 33.7%; with EKVX NSCLC, 23.6%; in the assay with SN12C renal, 23.7%; with UO-31 renal, 0.387% (active); in the assay with TK-10 renal, 11.5%; in the assay with ACHN renal, 3.93% (active). In addition, the growth with CAKI-1 renal is 5.83% (active); in the assay with A498 renal it was -16.4% (active); with CCRF-CEM leukemia, 6.99% (active); in the assay on MOLT-4 leukemia, 11.5%.

As for `COc1cc2nccc(Oc3ccc(NC(=O)C4(C(=O)Nc5ccc(F)cc5)CC4)cc3)c2cc1Oc1ccc(N)cn1`, the growth was 54.3% with SK-MEL-2 melanoma; 15.9% in the assay with EKVX NSCLC; 14.8% in the assay on SN12C renal; 19.8% in the assay on UO-31 renal; 36.3% in the assay on TK-10 renal; 18.6% with ACHN renal. In addition, the growth in the assay on CAKI-1 renal is 43.5%; in the assay with A498 renal, -20.9% (active); in the assay on CCRF-CEM leukemia, 61.2%; in the assay with MOLT-4 leukemia it was 29.5%.

Regarding `Cn1nc(C(F)(F)F)cc1-c1c[nH]c(OCc2ccc(Cl)cc2)c(-c2ccc(Cl)c(C(F)(F)F)c2)c1=O`, the growth is -31.4% (active) in the assay with SK-MEL-2 melanoma; 5.56% (active) with EKVX NSCLC; 4.1% (active) in the assay with SN12C renal; -1.38% (active) in the assay with UO-31 renal; 3.46% (active) in the assay with TK-10 renal; -15.8% (active) with ACHN renal. Further, the growth with CAKI-1 renal is -22.7% (active); with A498 renal, -60.9% (active); in the assay with CCRF-CEM leukemia, 10.5%; in the assay with MOLT-4 leukemia, -9.43% (active).

Take `CN(C)c1ccc(Nc2c3ccccc3nc3ccccc23)cc1`: the growth was 40.1% in the assay on SK-MEL-2 melanoma; 19.1% in the assay with EKVX NSCLC; 16.4% with SN12C renal; -31% (active) in the assay on UO-31 renal; 34.1% in the assay with TK-10 renal; -18.8% (active) in the assay on ACHN renal. For the same compound, the growth in the assay with CAKI-1 renal is -13.5% (active); in the assay with A498 renal it was 14.2%; with CCRF-CEM leukemia, 19.9%; with MOLT-4 leukemia, 6.01% (active).

In the case of `COc1ccc(-n2nc(C(=O)NCC(=O)Nc3nc4cc(OC)ccc4s3)c3ccccc3c2=O)cc1`, the growth was -19.9% (active) in the assay on SK-MEL-2 melanoma; 30.4% in the assay with EKVX NSCLC; 41.7% in the assay on SN12C renal; -0.0591% (active) in the assay on UO-31 renal; -41.9% (active) with TK-10 renal; -1.26% (active) in the assay on ACHN renal. Further, the growth is -27.5% (active) in the assay with CAKI-1 renal, -2.05% (active) with A498 renal, 92.7% in the assay with CCRF-CEM leukemia and 58.5% in the assay with MOLT-4 leukemia.

As for `C=CCOc1c(Br)cc(Br)cc1Br`, the growth in the assay on SK-MEL-2 melanoma was 69.3%; in the assay on EKVX NSCLC it was 64%; in the assay on SN12C renal it was 62.9%; in the assay on UO-31 renal, 28.2%; with TK-10 renal it was 102%; in the assay on ACHN renal, 48.7%. The growth was 76.5% with CAKI-1 renal, 55.9% in the assay with A498 renal, 43.6% in the assay on CCRF-CEM leukemia and 64.6% in the assay with MOLT-4 leukemia.

On to `COc1ccc(/C=c2\c(=O)n(-c3ccccc3)c3nn4c(n23)=NNC42CCCCC2)cc1`, for which the growth was 108% with SK-MEL-2 melanoma; 91.8% in the assay on EKVX NSCLC; 98.5% in the assay with SN12C renal; 63.2% in the assay with UO-31 renal; 159% in the assay with TK-10 renal; 90.5% in the assay with ACHN renal. In addition, the growth with CAKI-1 renal was 85.6%; in the assay on A498 renal, 93.4%; in the assay with CCRF-CEM leukemia it was 101%; in the assay with MOLT-4 leukemia it was 98.8%.
